CCT modulator: High-Throughput Screening for Modulators of Cytosolic Chaperonin Activity. purified chaperonin ATPase assay, HTRF ADP detection, 30 min. 0.3% of 360,000 active. activity change, % (test concentration not listed), hits read low; in the data active means activity change below about -30%; further: on the % scale 0 is the no-effect control and ±100 the full control effect
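Nucleotide hydrolysis assay: TRiC at 20–40 nM final (set by batch activity) with 10 uM ATP, 30 min at 37 °C, in presence of 76 uM compound. Detection by competitive ADP HTRF, 30 min ambient.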
TDP43 rescue: qHTS of TDP-43 Inhibitors | TDP-43 expressing yeast growth rescue, BacTiter-Glo, 24 h | Potency, µM (series often up to 46.1 µM), for inactives: top-dose growth rescue (activation), usual class: activators | 1.8% of 410,000 active | AID 652104, 2013; further: potency means the concentration at half of the fitted maximal effect; % of control where 0% means no effect; nearly all actives have a fitted effect of over 50% in size
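Yeast cells expressing TDP-43 under galactose induction are exposed to compounds for 24 hr at 30 deg C. BacTiter-Glo luminescence measures growth, so protective compounds score as activators.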
Apoferritin bind: qHTS Assay for Identification of Novel General Anesthetics; apoferritin/1-aminoanthracene competitive binding, fluorescence; Potency, µM (highest dose often 77.5 µM), without a hit: top-dose activity change, negative = displacement, most hits filed as inhibitors; 0.074% of 350,000 active; further: potency means the concentration at half of the fitted maximal effect; on the % scale 0 is the no-effect control and ±100 the full control effect; nearly all actives have a fitted effect of over 20% in size
Target sequence (P02791 2-175 limits assumed): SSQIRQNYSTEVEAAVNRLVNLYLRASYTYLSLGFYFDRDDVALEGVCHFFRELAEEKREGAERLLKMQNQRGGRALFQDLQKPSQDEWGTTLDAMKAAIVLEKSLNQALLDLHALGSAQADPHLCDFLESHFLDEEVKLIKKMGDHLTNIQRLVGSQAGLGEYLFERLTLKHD
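Horse-spleen apoferritin (10 uM) was mixed with 50% saturated 1-aminoanthracene in PBS, exposed to compounds for 10 min at room temperature, and read for fluorescence (ex 380 nm, em 535 nm). Competitive displacement was fitted with a four-parameter Hill equation.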
aSyn yeast inh: qHTS of alpha-syn Inhibitors. Yeast expressing alpha-synuclein, growth rescue, BacTiter-Glo, 24 h. Potency, µM (top dose mostly 46.1 µM), for inactives: at the highest dose growth rescue (activation), hits mostly activators. 0.14% of 370,000 active; further: potency means the concentration at half of the fitted maximal effect; % of control where 0% means no effect; nearly all actives have a fitted effect of over 65% in size
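Rescue of yeast growth: cells expressing toxic alpha-synuclein, induced in galactose at OD600 0.02, incubated with compound 24 h at 30 C. ATP luminescence quantified growth; inhibitors of toxicity appear as activators.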
pAkt inh: HTS Assay for Inhibitors of Akt Phophorylation: Primary Screen. Neuro2A IGF-stimulated pAkt S473 HTRF, 20 min; active compounds read low. activity change, % for hits at 50 µM. 0.32% of 360,000 active. AID 651550, 2012; in the data active means activity change below about -80%; inconclusive means mostly about -51% to -80%; further: on the % scale 0 is the no-effect control and ±100 the full control effect
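Neuro2A cells (4,500/well, DMEM with 0.5% FBS) were treated with compound at a single 50 µM final concentration, stimulated with 6 nM IGF for 20 min at 37 °C, and lysed. Phospho-Akt Ser473 was read by HTRF as 665/615 ratio ×10^4.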
Mito fusion yeast: qHTS Assay for Small Molecule Inhibitors of Mitochondrial Division or Activators of Mitochondrial Fusion. S. cerevisiae fusion-defective mutant growth rescue, CellTiterGlo 48 h. AID 485298, 2010. 0.23% of 320,000 active. Potency, µM (series often up to 46.1 µM), for inactives: top-dose growth rescue (activation), hits mostly activators; further: potency means the concentration at half of the fitted maximal effect; % of control where 0% means no effect; nearly all actives have a fitted effect of over 45% in size
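Yeast fusion mutant, YPEG (non-fermentable carbon), compound, 48 h at 37C non-permissive; CellTiterGlo added, 10 min RT, luminescence read. Rescued growth = division inhibition.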
* marks the source's active call; other numbers are inactive results; i = inactive; ? = inconclusive; · = no result shown. Shown are actives, neighbours in structure and some others; about 2.5% of the full set was active somewhere. Unless noted, the call rests on the fitted dose curve; in most records, active means well fitted curve in the direction sought with a large enough effect; inconclusive means small, poorly fitted or top-dose-only effect, or another doubt; inactive means no such curve, though single readings can be large; an effect the other way counts as inactive or inconclusive.

SMILES | CCT modulator | TDP43 rescue | Apoferritin bind | aSyn yeast inh | pAkt inh | Mito fusion yeast
O=C1C=C(c2ccc(-c3ccccc3)cc2)C[C@@H](c2ccc(F)cc2)C1 | 0 | 0% | · | 1% | i | 18%
Cc1cccc(NCN2C(=O)C3C4C=CC(C4)C3C2=O)c1 (centres undefined) | -3 | 11µM* | -14% | 0% | i | 0%
Cc1cccc(/C(N)=N/OC(=O)c2cccnc2)c1 | -2 | 11µM* | -13% | -8% | i | 3%
COCc1cc(Sc2ccc(Cl)cc2)nc(C)n1 | 0 | 11µM* | -9% | -6% | i | 3%
CCOCC(=O)Nc1nnc(SCCOC)s1 | -10 | 3% | 4% | 5% | -85%* | -2%
Oc1cccc(-c2sc3ccccc3c2-c2ccc(OCCN3CCCCC3)cc2)c1 | -1 | -1% | · | -52% | i | ·
c1ccc2c(c1)CCN(c1nc3ccccc3n3cnnc13)C2 | -2 | 35µM* | ? | -6% | i | 4%
O=C(CN1C(=O)CC(c2ccc(F)cc2)=Nc2ccccc21)NCc1ccccc1Cl | · | 9% | -4% | · | · | ·
O=C(/C=C/C#Cc1cccc(NS(=O)(=O)c2ccccc2)c1)NO | · | · | -12% | · | · | ·
Cc1ccc(S(=O)(=O)C2CCN(c3nc(-c4cccs4)nc4ccccc34)CC2)cc1 | · | · | · | -13% | · | ·
COc1cc(C(=O)Nc2c(C(=O)Nc3ccccc3F)oc3ccccc23)cc(OC)c1OC | · | 24% | -5% | · | · | ·
O=C(Nc1nc(-c2ccccn2)cs1)c1ccc(Cl)s1 | 1 | ? | -7% | -15% | i | 1%
C(=N\n1cnnc1)/c1cccc(OCCOc2ccccc2)c1 | -84* | ? | -14% | 3% | i | 4%
COc1ccc(C2CC(c3ccc(C(F)(F)F)cc3)=NN2c2ccc(S(N)(=O)=O)cc2)cc1 (centres undefined) | -1 | 13µM* | · | ? | i | ·
CC(C)[C@@H]1NC(=O)[C@H](CCCCN)NC(=O)[C@@H](Cc2c[nH]c3ccccc23)NC(=O)[C@H](Cc2ccc(O)cc2)NC(=O)[C@@H](NC(=O)[C@H](N)Cc2ccccc2)CSSC[C@@H](C(=O)N[C@@H](Cc2c[nH]c3ccccc23)C(N)=O)NC1=O | · | · | -7% | · | · | ·
Ic1ccc(/C=C2\C=Cc3ccccc32)cc1 | · | · | · | -6% | · | ·
CC(=O)c1ccc(OCc2cc(C(=O)N3CCCCCCC3)no2)cc1 | -2 | 10% | 5µM* | 10% | i | 4%
Cc1ccc(S(=O)(=O)NC2c3cccc4cccc(c34)C2Sc2nc(C)cc(C)n2)cc1 (centres undefined) | 0 | ? | -8% | 1% | i | ?
CCS(=O)(=O)N1Cc2ccccc2CC1C(=O)Nc1cccc(OC)c1 (centres undefined) | -49* | -10% | -11% | 6% | i | ?
